The source of these data is PubChem BioAssay (NCATS).

Each structure is given as a SMILES string. Inconclusive results are not listed. The source made the active and inactive calls. Unless noted, how the calls were made is not given here.

Test [1] is described as follows: Immunotoxin (HA22) sensitization/mitigation study. Vehicle arm (PBS) (AID 1159510). Further: potency means the concentration at half of the fitted maximal effect.
Test [2] is described as follows: Immunotoxin (SS1P) sensitization/mitigation study. Vehicle arm (DMEM) (AID 1159513). Further: potency means the concentration at half of the fitted maximal effect.
The nature of test [3]: qHTS Assay for Identifying Gametocytocidal Compounds (AID 743244; active means well fitted curve in the direction sought with a large enough effect; an effect the other way counts as inactive or inconclusive;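 further: on the % scale 0 is the no-effect control and ±100 the full control effect; actives lower the fluorescent signal which means gametocytes are killed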). To be noted: P. falciparum 3D7 stage III-V gametocytes, alamarBlue, 72 h; max response: stronger effect = lower value. The method, boiled down: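 P. falciparum 3D7 stage III–V gametocytes (20,000 cells/well) were exposed to compounds for 72 h at 37 °C, 5% CO2. AlamarBlue was then added for 24 h; decreased resorufin fluorescence (Ex 525/Em 598 nm) indicated loss of viability.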
For orientation: In qHTS, concentration-response curves come from the screen itself.

A short description of test [4]: qHTS profiling for inhibitors of Plasmodium falciparum (3D7) proliferation (AID 743322).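 Further: infected erythrocytes exposed to compound for 72 h before lysis; 100% = DMSO vehicle wells and 0% = 0.29 µM artemisinin.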 To be noted: P. falciparum 3D7 proliferation; at 28.7 µM (top of the series) unless noted. A digest of the protocol: (§1)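 Parasite DNA was quantified by SYBR Green I fluorescence (ex 485, em 535 nm) after overnight lysis in saponin/Triton buffer at room temperature. Cultures at 0.3% parasitemia and 2.5% hematocrit were first exposed to compound for 72 h at 37 C; signals were normalised to artemisinin (0.29 uM) and vehicle wells.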

A short description of test [5]: qHTS profiling for inhibitors of Plasmodium falciparum (DD2) proliferation (AID 743323). To be noted: lower = more inhibition; at 28.7 µM (top of the series) unless noted. The method, boiled down:
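SYBR Green fluorescence (ex 485, em 535 nm) of lysed cultures gives parasite DNA content; wells normalized to artemisinin (0.29 uM) and DMSO controls. Infected red cells: 0.3% parasitemia, 2.5% hematocrit, 72 h, 37 C.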

Test [6] can be described thus: qHTS profiling for inhibitors of Plasmodium falciparum (HB3) proliferation (AID 743324; active means well fitted curve in the direction sought with a large enough effect; an effect the other way counts as inactive or inconclusive;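 further: 100% = DMSO vehicle wells and 0% = artemisinin-treated control wells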). To be noted: Plasmodium falciparum HB3 blood-stage proliferation; at 28.7 µM (top of the series) unless noted. The method, boiled down: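 SYBR Green fluorescence (485 ex/535 em) of lysed cultures, incubated overnight at room temperature in the dark, quantifies parasite DNA. Infected erythrocytes at 0.3% parasitemia and 2.5% hematocrit were exposed 72 h; values normalized to DMSO and 0.29 uM artemisinin controls.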

A short description of test [7]: qHTS profiling of the MIPE4 collection as inhibitors of Plasmodium falciparum (3D7) proliferation (AID 743344).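 Further: scaled between DMSO vehicle wells and 0.29 µM artemisinin as full inhibition.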 Particulars: P. falciparum 3D7 in erythrocytes, SYBR Green DNA fluorescence, 72 h; at 28.5 µM (top of the series). A digest of the protocol:
as §1

Test [8] in a line: qHTS profiling of the MIPE4 collection as inhibitors of Plasmodium falciparum (DD2) proliferation (AID 743345). To be noted: P. falciparum Dd2 in erythrocytes, SYBR Green DNA, 72 h; at 28.5 µM (top of the series) unless noted. A digest of the protocol: as §1
Test [9] in a line: qHTS profiling of the MIPE4 collection as inhibitors of Plasmodium falciparum (DD2) proliferation (Rep 2) (AID 743346). To be noted: P. falciparum Dd2 in erythrocytes, SYBR Green DNA, 72 h; at 28.5 µM (top of the series). The method, boiled down:
as §1

A short description of test [10]: qHTS profiling of the MIPE4 collection as inhibitors of Plasmodium falciparum (HB3) proliferation (AID 743347).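 Further: plate controls were DMSO vehicle wells for no effect and artemisinin wells for full effect.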 Particulars: P. falciparum HB3 in erythrocytes, SYBR Green DNA, 72 h; at 28.5 µM (top of the series). A digest of the protocol:
as §1

Test [11] is described as follows: High-throughput drug toxicity screening in the BPDCN cell line Gen2.2 (AID 1224824).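 Further: cells exposed to compounds for 48 h before reading.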 To be noted: Gen2.2 BPDCN cells; at 45.8 µM (top of the series). A digest of the protocol: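 Gen2.2 cells (500/well) in phenol red-free RPMI with 10% FBS were exposed to compounds for 48 h at 37 °C, 5% CO2. Viability was read by CellTiter-Glo luminescence and normalized to DMSO (100%) and 9.2 uM bortezomib (0%).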

As to `O=c1cc(N2CCOCC2)oc2c(-c3cccc4c3sc3ccccc34)cccc12`, the values for the Potency in [1] and in test [2] were 16.6 µM (active) and 29.6 µM (active), respectively.
Taken in the same sequence, the figures for `CC(=O)OCCN1C(=O)c2c(C)nc3ccc(S(=O)(=O)N4CCOCC4)cc3c2C1=O` were “inactive” and “inactive”.
Taken in the same sequence, the figures for `COc1cc2c(Oc3ccc(NC(=O)C4(C(=O)Nc5ccc(F)cc5)CC4)cc3F)ccnc2cc1OCCCN1CCOCC1` were 16.6 µM (active) and 16.6 µM (active).
For `Oc1cccc(-c2nc(N3CCOCC3)c3oc4ncccc4c3n2)c1` the same measures were 0.264 µM (active) and 0.0935 µM (active).
Turning to `CN(C)C(=O)c1ccc(S(=O)(=O)c2ccc(NC(=O)[C@@](C)(O)C(F)(F)F)c(Cl)c2)cc1`, the Potency in [1] is 1.66 µM (active). Moreover, the Potency entry in test [2] is “inactive”.
For `COc1cc2ncnc(-n3nc(-c4ccccn4)nc3N)c2cc1OC` the same measures were 3.72 µM (active) and 4.18 µM (active).
Consider `COc1c(C)cnc(Cn2cnc3c(Cl)nc(N)nc32)c1C`, for which the Potency in test [1] is 0.0187 µM (active); in test [2] it was 0.0105 µM (active).
Consider `COC(=O)C1=C(C)NC(C)=C(C(=O)OCCCN2CCC(c3ccccc3)(c3ccccc3)CC2)[C@H]1c1cccc([N+](=O)[O-])c1`, for which the figures for the Potency in test [1] and in test [2] were 16.6 µM (active) and 26.4 µM (active), respectively.
With `Cc1cc(Nc2cc(N3CCN(C)CC3)nc(Sc3ccc(NC(=O)C4CC4)cc3)n2)n[nH]1`, the Potency in test [1] was 7.43 µM (active); in test [2] it was 18.7 µM (active).
For `C[C@@H](Oc1cc(-c2cnn(C3CCNCC3)c2)cnc1N)c1c(Cl)ccc(F)c1Cl` the same measures were 16.6 µM (active) and 18.7 µM (active).
Taken in the same sequence, the figures for `CCOc1ccc(Nc2nc(-c3c(C)nc4ccccn34)cs2)cc1` were 0.0105 µM (active) and 0.0059 µM (active).
For `CC(C)[C@H](CO)Nc1nc(Nc2ccc(C(=O)O)c(Cl)c2)c2ncn(C(C)C)c2n1` the same measures were “inactive” and “inactive”.
With `CCCCc1ccc(NS(=O)(=O)c2ccc(C)c(C(=O)N3CCN(c4cccc(C)c4C)CC3)c2)cc1`, the Potency in [1] was 20.9 µM (active); in [2], 23.5 µM (active).
Taken in the same sequence, the figures for `O=C(C=Cc1ccc(/C=C/C(=O)Nc2ccc(C3=NCCN3)cc2)cc1)Nc1ccc(C2=NCCN2)cc1` were “inactive” and “inactive”.
For `O=C(O)CCC1CCC(c2cc(F)ccc2F)(S(=O)(=O)c2ccc(Cl)cc2)CC1` (stereo unspecified), the Potency entry in test [1] and in [2] was “inactive” throughout.
With `O=C(NOC[C@H](O)CO)c1ccc(F)c(F)c1Nc1ccc(I)cc1F`, the Potency entry in test [1] and in test [2] was “inactive” each time.
Regarding `Nc1ccc(C(=O)c2cc3c(ccc4ccccc43)[nH]2)cc1`, the Potency in [1] is 0.743 µM (active); in test [2], 1.18 µM (active).
For `O=C1C(Cl)=C(NCCN2CCOCC2)C(=O)c2ncccc21`, the Potency in test [1] is 2.35 µM (active); in test [2], 14.8 µM (active).
As to `C=CCc1cccc(/C=N/NC(=O)CN2CCN(Cc3ccccc3)CC2)c1O`, the Potency in test [1] was 4.69 µM (active); in test [2], 13.2 µM (active).
Regarding `Cc1ccc(NC(=O)c2ccc(CN3CCN(C)CC3)cc2)cc1Nc1nc(-c2cccnc2)cs1`, the Potency in test [1] is 20.9 µM (active); in [2], 23.5 µM (active).
As to `CC(C)(C)c1cnc(CSc2cnc(NC(=O)C3CCNCC3)s2)o1`, the Potency was 0.0332 µM (active) in test [1] and 0.0526 µM (active) in test [2].
Taken in the same sequence, the figures for `CCN(CC)CCCCNc1ncc2cc(-c3cc(OC)cc(OC)c3)c(NC(=O)NC(C)(C)C)nc2n1` were 20.9 µM (active) and 20.9 µM (active).
Consider `CN(C)c1ccc(C2Nc3ccc4ccccc4c3C3=C2C(=O)CC(C)(C)C3)cc1Br` (stereo unspecified), for which the Potency was 11.8 µM (active) in test [1] and 18.7 µM (active) in test [2].
In the case of `Cc1ccc(C(=O)Nc2cccc(C(F)(F)F)c2)cc1-c1ccc2nc(NCCN3CCOCC3)ncc2c1`, the Potency is 14.8 µM (active) in [1] and 13.2 µM (active) in test [2].
For the compound `N#CCNC(=O)c1ccc(-c2ccnc(Nc3ccc(N4CCOCC4)cc3)n2)cc1`, the Potency was 5.26 µM (active) in test [1] and 16.6 µM (active) in test [2].
As for `Cc1ccnc(NS(=O)(=O)c2ccc(NC(=O)Nc3ccc(S(=O)(=O)Nc4nccc(C)n4)cc3)cc2)n1`, the Potency in test [1] was 16.6 µM (active); in test [2], 18.7 µM (active).
Taken in the same sequence, the figures for `O=C(O)c1ccc(-c2cc3cccnc3c(-c3ccc4nonc4c3)n2)cc1` were “inactive” and “inactive”.
Regarding `CC(=O)Nc1ccc(OC[C@](C)(O)C(=O)Nc2ccc([N+](=O)[O-])c(C(F)(F)F)c2)cc1`, the max response in [3] was 0.149% (inactive). Besides, the remaining parasite growth % (stronger effect = lower value) in test [4] came to 102%. Further, the activity, percent of control in test [5] was determined as 97.8%. In addition, the remaining proliferation (% of control), lower = more inhibition in [6] is 71.3%. In test [7], this compound registered a parasite growth, % of DMSO control of 70.7%. Moreover, in [8], the parasite growth remaining, % of DMSO control (lower = more inhibition) was found to be 88.6%. Besides, the parasite growth, % of control (lower = inhibition) in test [9] came out at 88.3%. In [10], this compound gave a growth, % of control of 91.2%. Also, the Potency entry in test [1] and in [2] was “inactive” each time. Further, the cell viability, % of control (lower = more cytotoxic) in [11] was found to be 138%.
In the case of `C[C@@H]1C[C@H]2[C@@H]3CCC4=CC(=O)C=C[C@]4(C)C3(F)[C@@H](O)C[C@]2(C)[C@@]1(O)C(=O)CO` (stereo partly specified), the Potency in test [1] was 0.059 µM (active). In addition, the Potency entry in test [2] was “inactive”.
Taken in the same sequence, the figures for `C=C1C(=CC=C2CCC[C@]3(C)[C@@H]([C@H](C)C=C[C@H](C)C(C)C)CC[C@@H]23)C[C@@H](O)C[C@@H]1O` were 20.9 µM (active) and “inactive”.
As for `Cc1nnc(C(C)C)n1C1CC2CCC(C1)N2CC[C@H](NC(=O)C1CCC(F)(F)CC1)c1ccccc1` (stereo partly specified), the Potency entry in test [1] and in [2] was “inactive” throughout.
On to `Cc1cn2c(-c3cn[nH]c3)cnc2c(Nc2ccc(C(=O)N3CCNCC3)cc2F)n1`, for which the values for the Potency in [1] and in [2] were 18.7 µM (active) and 13.2 µM (active), respectively.
For the compound `Cc1ccc(C(=O)Nc2ccc(CN3CCN(C)CC3)c(C(F)(F)F)c2)cc1C#Cc1cnc2cccnn12`, the values for the Potency in test [1] and in test [2] were 1.32 µM (active) and 6.62 µM (active), respectively.
With `CN1CCC(CNc2ccc3ncc(-c4cccc(OC(F)(F)F)c4)n3n2)CC1`, the values for the Potency in [1] and in [2] were 20.9 µM (active) and 16.6 µM (active), respectively.
Taken in the same sequence, the figures for `CCCCCN(CCC12CC3CC(CC(C3)C1)C2)C(=O)NCCCc1ccncc1` were 11.8 µM (active) and 23.5 µM (active).
Consider `CNC(=O)c1cc(Oc2ccc(NC(=O)Nc3cc(C(C)(C)C)nn3-c3ccc4ncccc4c3)c(F)c2)ccn1`, for which the figures for the Potency in [1] and in [2] were 6.62 µM (active) and 23.5 µM (active), respectively.
Turning to `CC1(C)Cc2c(-c3ccccc3)c(-c3ccc(Cl)cc3)c(CC(=O)O)n2C1`, the Potency in test [1] was 18.7 µM (active); in test [2], 16.6 µM (active).
For `O=C(C=Cc1cccc(S(=O)(=O)Nc2ccccc2)c1)NO` the same measures were 0.264 µM (active) and 0.833 µM (active).
Regarding `CC[C@H](CO)Nc1nc(NCc2ccccc2)c2ncn(C(C)C)c2n1`, the remaining parasite growth % (stronger effect = lower value) in test [4] was determined as 61.3%. The activity, percent of control in test [5] was 50.4%. The compound further came in with a parasite growth remaining, % of DMSO control (lower = more inhibition) in [8] of 67.6%. In [10], the growth, % of control was 47.3%. Besides, the values for the Potency in test [1] and in test [2] were 20.9 µM (active) and 23.5 µM (active), respectively.
